For 13 compounds, Potency results are on record in PubChem BioAssay (NCATS).

What all share (test): qHTS profiling for inhibitors of Plasmodium falciparum proliferation (AID 504749); also: nearly all actives have a fitted effect of over 60% in size
Settings in all cases: P. falciparum in erythrocytes, SYBR Green DNA, 72 h; series mostly up to 28.7 µM
A general note: In qHTS, concentration-response curves come from the screen itself.

Experiment [1] relates to CP252. An outline of the steps: (§1)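 Each compound contacts P. falciparum-infected red blood cells for 72 h at 37 C; lysis buffer (Tris, EDTA, saponin, Triton X, SYBR Green I) is added and fluorescence measured next morning; values normalized to controls.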
In experiment [2] the test system is CP256. An outline of the steps: as §1
The test system of experiment [3] is CP260. A digest of the protocol:
as §1

In experiment [4] the test system is CP262. A digest of the protocol:
as §1

For experiment [5], the system named is CP265. A digest of the protocol:
as §1

The test system of experiment [6] is CP268. An outline of the steps: as §1
Experiment [7] concerns CP269. A digest of the protocol: as §1
The subject of experiment [8] is CP286. An outline of the steps: as §1
The test system of experiment [9] is CP291. An outline of the steps: as §1
In experiment [10] the test system is CP297. A digest of the protocol: as §1
Experiment [11] has as its system CP305. A digest of the protocol:
as §1

Experiment [12] deals with CP315. A digest of the protocol: as §1
Experiment [13] relates to CP325. An outline of the steps: as §1
For experiment [14], the system named is CP329. A digest of the protocol: as §1
For experiment [15], the system named is CP335. An outline of the steps:
as §1

The subject of experiment [16] is DFO2036. A digest of the protocol:
as §1

Experiment [17] relates to DIV14. A digest of the protocol:
as §1

Experiment [18] relates to DIV17. A digest of the protocol: as §1
Experiment [19] relates to DIV30. A digest of the protocol:
as §1

The subject of experiment [20] is CP266. An outline of the steps:
as §1

Each structure is given as a SMILES string. Records with an inconclusive call do not appear. The source made the active and inactive calls. Calls follow the shape of the dose curve; as a rule, active = well fitted inhibition curve with a large enough effect; inconclusive = small, poorly fitted or top-dose-only effect; inactive = flat fitted curve, though single readings scatter.
Potency is read from the fitted curve at half-maximal effect.

Turning to `Cc1ccc(=O)n(-c2ccccc2)c1`, the Potency result in experiment [1], in experiment [2], in [3], in experiment [4], in [5] and in experiment [6] was “inactive” in each case. The Potency result in experiment [7], in experiment [8], in experiment [9], in experiment [10], in experiment [11] and in [12] was “inactive” each time. For the same compound, the Potency result in [13], in [14], in experiment [15], in [16], in [17] and in experiment [18] was “inactive” in each case. In addition, the Potency result in experiment [19] was “inactive”.
Regarding `CN(C)C/C=C(/c1ccc(Br)cc1)c1cccnc1`, the Potency entry in experiment [1], in experiment [2], in experiment [3], in experiment [4], in [5] and in experiment [20] was “inactive” each time. Also, the Potency result in experiment [6], in experiment [7], in [8], in [11], in [12] and in experiment [13] was “inactive” in each case. Further, the Potency result in experiment [14], in experiment [15], in experiment [16], in experiment [18] and in [19] was “inactive” each time.
For `CC(N=C(NC#N)Nc1ccncc1)C(C)(C)C` (stereo not drawn), the Potency result in experiment [1], in [2], in experiment [3], in experiment [5], in [20] and in [6] was “inactive” in each case. The Potency entry in experiment [7], in experiment [8], in experiment [9], in experiment [10], in experiment [11] and in [12] was “inactive” each time. The Potency entry in experiment [13], in experiment [14], in [15], in [16], in experiment [17] and in [18] was “inactive” throughout. The Potency result in experiment [19] is “inactive”.
Turning to `Cc1scc2c1N(C(=O)CN1CCN(C)CC1)c1ccccc1NC2=O`, the Potency entry in [1], in experiment [2], in experiment [3], in experiment [5], in [20] and in [6] was “inactive” in each case. The Potency entry in experiment [7], in [8], in [9], in [10], in [11] and in experiment [12] was “inactive” each time. Also, the Potency entry in [13], in experiment [14], in [15], in experiment [16], in experiment [17] and in experiment [18] was “inactive” each time. Further, the Potency result in [19] is “inactive”.
Take `OCCN1CCN(CC/C=C2/c3ccccc3Sc3ccc(C(F)(F)F)cc32)CC1`: the Potency in experiment [1] is 7.94 µM (active); in experiment [2], 3.98 µM (active); in experiment [3], 12.6 µM (active); in experiment [4] it was 6.01 µM (active); in experiment [6], 13.5 µM (active); in experiment [7] it was 4.78 µM (active). The Potency is 8.91 µM (active) in experiment [8]; 9.53 µM (active) in [9]; 6.75 µM (active) in experiment [10]; 7.57 µM (active) in [11]; 6.01 µM (active) in [13]; 6.75 µM (active) in experiment [14]. Moreover, the values for the Potency in experiment [15], in experiment [18] and in experiment [19] were 4.26 µM (active), 6.75 µM (active) and 8.49 µM (active), respectively.
Take `CCN(CC)CCCN(c1ccccc1)C1Cc2ccccc2C1`: the Potency was 10 µM (active) in experiment [1]; 4.47 µM (active) in [2]; 2.82 µM (active) in experiment [3]; 3.98 µM (active) in experiment [5]; 8.49 µM (active) in experiment [20]; 7.57 µM (active) in experiment [6]. Moreover, the Potency was 10.7 µM (active) in [7]; 5.01 µM (active) in experiment [8]; 7.57 µM (active) in experiment [9]; 13.5 µM (active) in experiment [10]; 6.75 µM (active) in [11]; 8.49 µM (active) in experiment [13]. For the same compound, the Potency in experiment [14] is 12 µM (active); in experiment [15] it was 4.78 µM (active); in experiment [16], 5.01 µM (active); in experiment [17], 2.13 µM (active); in [18] it was 4.26 µM (active); in [19] it was 8.49 µM (active).
For the compound `CN(C)CCOC(=O)COc1ccc(Cl)cc1`, the Potency entry in [1], in experiment [2], in experiment [3], in experiment [4], in experiment [5] and in [6] was “inactive” each time. Further, the Potency entry in experiment [7], in [8], in [9], in experiment [10], in experiment [11] and in [12] was “inactive” each time. Moreover, the Potency entry in experiment [14], in experiment [15], in [16] and in [19] was “inactive” throughout.
Consider `CC(=O)Nc1nnc(S(N)(=O)=O)s1`, for which the Potency entry in experiment [1], in [2], in experiment [3], in [4], in experiment [5] and in experiment [20] was “inactive” throughout. Also, the Potency result in experiment [6], in experiment [7], in experiment [8], in experiment [9], in experiment [10] and in experiment [11] was “inactive” throughout. Also, the Potency entry in experiment [12], in [13], in experiment [14], in experiment [15], in experiment [16] and in experiment [18] was “inactive” in each case. Moreover, in experiment [19], the Potency result is “inactive”.
Consider `CCCCNc1ccc(C(=O)OCCN(C)C)cc1`, for which the Potency entry in [1], in experiment [2], in [3], in experiment [4], in [5] and in experiment [6] was “inactive” in each case. The Potency result in experiment [7], in [8], in experiment [9], in experiment [10], in experiment [11] and in [12] was “inactive” in each case. The Potency result in experiment [15] and in experiment [19] was “inactive” throughout.
On to `CC(=O)[C@]1(O)Cc2c(O)c3c(c(O)c2[C@@H](O[C@H]2C[C@H](N)[C@H](O)[C@H](C)O2)C1)C(=O)c1ccccc1C3=O`, for which the Potency is 7.94 µM (active) in [1]; 10 µM (active) in experiment [2]; 2 µM (active) in experiment [3]; 12 µM (active) in [4]; 8.49 µM (active) in [20]; 9.53 µM (active) in [6]. In addition, the Potency in [7] was 10.7 µM (active); in [8], 1.41 µM (active); in experiment [9], 9.53 µM (active); in experiment [11], 8.49 µM (active); in [12], 15.1 µM (active); in experiment [14], 10.7 µM (active). Besides, the Potency was 1.69 µM (active) in experiment [15], 3.55 µM (active) in experiment [16], 4.78 µM (active) in experiment [17] and 4.78 µM (active) in experiment [18].
With `NC(=Nc1ccccc1)Nc1ccccc1`, the Potency entry in [1], in [2], in experiment [3], in [4], in [5] and in [20] was “inactive” in each case. Further, the Potency result in [6], in experiment [7], in experiment [8], in experiment [9], in experiment [11] and in [12] was “inactive” throughout. The Potency result in experiment [13], in experiment [14], in experiment [15], in experiment [16], in [18] and in [19] was “inactive” in each case.
In the case of `COc1ccc(CN(CCN(C)C)c2ccccn2)cc1`, the Potency result in experiment [1], in [2], in [3], in [4], in [6] and in [7] was “inactive” throughout. The Potency entry in [8], in experiment [9], in experiment [11], in experiment [12], in experiment [13] and in experiment [14] was “inactive” throughout. For the same compound, the Potency result in experiment [16] was “inactive”.
For `CN(C)CC[C@@H](c1ccc(Br)cc1)c1ccccn1`, the Potency entry in experiment [3], in [4], in [20], in experiment [8], in experiment [11] and in [12] was “inactive” each time. Also, the Potency result in [13] and in experiment [16] was “inactive” throughout. Further, the Potency in [17] was 3.79 µM (active); in [18], 7.57 µM (active).
